DT40 TDP1 no CPT = qHTS for Inhibitors of human tyrosyl-DNA phosphodiesterase 1 (TDP1): qHTS in cells in absence of CPT; DT40 Tdp1-/- hTDP1 cells, no CPT, ATP luminescence, 48 h; Potency, µM (doses to about 46.2 µM), without a hit: at the highest dose activity change, negative = growth inhibition, actives largely listed as inhibitors; 420,000 tested, 15% active; AID 686978, 2013; note: potency is the fitted concentration of half-maximal effect; nearly all actives have a fitted effect of over 55% in size
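Chicken DT40 Tdp1-/- cells stably complemented with human TDP1 were seeded at 400 cells/well with DMSO in place of 20 nM camptothecin. After compound pinning, cells grew at least 48 hr at 37 °C; viability read by CellTiter-Glo luminescence.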
IL-1B inflam inh = inhibitors of inflammasome signaling (IL-1 beta secretion); THP-1 LPS/ATP IL-1B secretion, AlphaLISA, 16 h; stronger effect = lower value; activity change, % at 57.5 µM; 360,000 tested, 4.7% active; in the data active = activity change below about -50%; inconclusive = mostly about -30% to -49%
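THP-1 cells pretreated 1 hr with compounds (up to 57.5 uM final), then stimulated with LPS (250 ng/mL final) plus ATP (1.25 mM final); secreted IL-1B measured by AlphaLISA after 16 hr, decreased signal indicating inhibition.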
TDP1 cell CPT = growth inhibition of DT40 Tdp1-/-;hTDP1 cells with camptothecin (screen for TDP1 inhibitors); chicken DT40 Tdp1-/-;hTDP1 cells + 20 nM CPT, ATP luminescence, 48 h; Potency, µM (top dose mostly 46.2 µM), inactives show at the highest dose activity change, negative = growth inhibition, most hits filed as inhibitors; 420,000 tested, 12% active; AID 686979; note: potency is the fitted concentration of half-maximal effect; nearly all actives have a fitted effect of over 55% in size
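Chicken DT40 Tdp1-/- cells stably complemented with human TDP1 were seeded at 400 cells/well in medium containing 20 nM camptothecin, exposed to pin-transferred compounds, and grown at 37 °C for at least 48 hr. Viability was read as ATP luminescence.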
HT1080NT lethal = kills 2HG-producing HT-1080-NT fibrosarcoma cells; HT-1080-NT fibrosarcoma viability, CellTiter-Glo ATP luminescence, 48 h; Potency, µM (doses to about 46.1 µM), without a hit: at the highest dose activity, negative = less viability, usual class: cytotoxic; 360,000 tested, 1.6% active; AID 686970;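 note: NT is the 2HG producing partner of a matched IDH1 knockdown line; potency is the fitted concentration of half-maximal effect; 0% = DMSO-treated cells and -100% = media-only wells without cells; nearly all actives have a fitted effect of over 55% in size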
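A 48-hour cytotoxicity screen used HT-1080-NT cells plated 2 hours before compound delivery. ATP-based CellTiter-Glo luminescence measured viability, normalized to DMSO and no-cell controls.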
HT1080 IDH1KD tx = toxicity to HT-1080 IDH1 knockdown cells (counter line); HT-1080 IDH1 knockdown viability, ATP luminescence, 48 h; Potency, µM (top dose mostly 46.1 µM), without a hit: at the top dose activity, negative = toxicity, actives largely listed as cytotoxic; 360,000 tested, 2% active; AID 686971;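 note: potency is the fitted concentration of half-maximal effect; 0% = DMSO wells and -100% = cell-free medium wells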
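IDH1KD HT-1080 cells, 750/well, RPMI + 5% FBS; compound pinned after 2 h settling; 48 h, 37 °C; CellTiter-Glo luminescence; % activity normalised to DMSO and no-cell wells; curves fitted, classed by r2 and efficacy.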
* = called active by the depositor; ? = inconclusive; · = no result given; [ ] = remark or other dose. An excerpt weighted towards active compounds, which were near 19% of everything screened. Unless noted, calls come from the whole dose curve; as a rule, active = well fitted curve in the direction sought with a large enough effect; inconclusive = small, poorly fitted or top-dose-only effect, or another doubt; inactive = no such curve, though single readings can be large; an effect the other way counts as inactive or inconclusive. Unless noted, % is set by controls: 0 for no effect and ±100 for the full control effect.

SMILES	DT40 TDP1 no CPT	IL-1B inflam inh	TDP1 cell CPT	HT1080NT lethal	HT1080 IDH1KD tx
Cc1ccc(NC(=O)N(Cc2nc3ccccc3c(=O)[nH]2)Cc2cccs2)cc1	?	5	?	9%	-1%
Cn1cc(/C=C2\SC(=O)N(c3ccccc3)C2=O)c2ccccc21	-28%	26	1%	-1%	-14%
O=c1[nH]c2ccccc2nc1-c1c[nH]c2ccccc12	0%	-22	-23%	-10%	-18%
NC(=S)N/N=C/c1ccc2cccc(OCc3ccccc3)c2n1	29µM*	-7	?	-18%	-10%
CCCc1ccc(C(=O)NNc2ccccc2F)cc1	-3%	2	-13%	?	6.5µM*
Cc1ccc(NC(=S)N/N=C/c2ccc(Cl)c([N+](=O)[O-])c2)cc1	-6%	20	10%	-4%	-4%
COc1ccc2c(c1)c1ncn(CCN3CCCC3)c(=O)c1n2C	1%	-6	-1%	4%	-4%
Cc1c(Br)c([N+](=O)[O-])nn1C(C)C(=O)N1CCc2ccccc2C1 (stereo not given)	-20%	-8	-14%	-2%	-2%
CCOC(=O)Cc1csc(NC(=S)NC(=O)c2cc(OC)c(OC)c(OC)c2)n1	12µM*	20	?	2%	-1%
CC(C)C[C@@H]1CN(CCCC[C@H]2CNC(=O)C(=O)N2CCC2CCCCC2)C(=O)C(=O)N1Cc1ccccc1	-3%	?	3%	?	?
COc1ccc(NC(=O)c2nc[nH]c2C(=O)N(C)Cc2ccccc2)cc1	?	-10	23µM*	9%	11%
O=[N+]([O-])c1cccc(N/N=C/c2ccc(N3CCOCC3)cc2)c1	16µM*	-63*	18µM*	-23%	?
CCC(=O)N1CCC1(C)C(=O)Nc1ccc2c(c1)OCO2 (stereo not given)	-3%	5	2%	-1%	5%
O=C(Nc1ccc(F)cc1F)c1sccc1SCc1cccc(C(F)(F)F)c1	?	-27	?	10%	1%
COc1ccccc1CNC(=O)C(=O)NCC1CCCN1S(=O)(=O)c1cccs1 (stereo not given)	?	10	?	2%	0%
c1ccc(Nc2nc(N3CCNCC3)nc(N3CCOCC3)n2)cc1	?	-63*	?	-26%	-15%
Cc1ccc(C)c(C(C)NC(=O)Cc2cccs2)c1 (stereo not given)	-11%	13	26%	16%	15%
CCCNC(=O)c1cnn(-c2ccc(C)c(C)c2)c1C1CCN(C(=O)OC(C)(C)C)CC1	23µM*	·	?	·	·
COc1cc2[nH]c(=S)n(Cc3ccc(C)cc3)c(=O)c2cc1OC	?	11	?	-17%	-11%
COc1ccc(CCNC(=O)C2CCCN(C(=O)N(C)C)C2)c(OC)c1 (stereo not given)	-5%	6	-6%	6%	?
CS(=O)(=O)N1N=C(c2cccs2)CC1c1ccccc1 (stereo not given)	-14%	-20	-19%	-1%	6%
O=[N+]([O-])c1cccc(/C=N/Nc2nnc(-c3ccccc3)c(-c3ccccc3)n2)c1	9.2µM*	19	9.2µM*	3%	-2%
COCCN(C)C(=O)c1cnn(-c2nccc(-c3cc(C)sc3C)n2)c1C	-15%	·	-2%[9.04 µM]	·	·
O=C(Nc1ccc2c(c1)OCO2)N1CCN(Cc2ccco2)CC1	7%	0	1%	-6%	14%
CCOC(=O)c1cc(OCC)c2c(ccc3cc(OC)ccc32)n1	5.8µM*	0	?	1%	-15%
SMILES	DT40 TDP1 no CPT	IL-1B inflam inh	TDP1 cell CPT	HT1080NT lethal	HT1080 IDH1KD tx
CCOC(=O)c1sc2nc(CC(=O)OC)nc(NCCN3CCOCC3)c2c1C	?	6	-6%	10%	1%
CC1CN(S(=O)(=O)c2ccc(Cl)c(S(=O)(=O)N3CC(C)OC(C)C3)c2)CC(C)O1 (stereo not given)	15µM*	21	?	0%	-1%
CSc1ccc(CN2CCC2(C)C(=O)Nc2ccc3c(c2)OCO3)cc1 (stereo not given)	?	9	29µM*	9%	6%
COc1cc(CNC(=O)c2ccc3nc(Cc4ccccc4)oc3c2)cc(OC)c1OC	2.6µM*	·	6.5µM*	·	·
O/N=C/c1ccc2cccc(OCc3ccccc3)c2n1	-2%	19	-4%	-4%	-2%
CCCCCC(=O)N1C[C@H](O)[C@@H](n2cc(COC(=O)c3ccccc3)nn2)C[C@@H]1c1ccc(Cl)cc1	26µM*	-6	?	-1%	1%
CN(C(=O)Nc1ccccc1)C1CCCc2ccccc21 (stereo not given)	?	-1	-4%	-5%	2%
Cc1ccc(SCC(=O)NC(=O)Nc2ccc3c(c2)OCCO3)cc1C	-2%	10	-21%	-5%	-5%
O=C(OCc1cc(=O)n2ccsc2n1)c1ccc(OC(F)F)cc1	-19%	-9	9%	-2%	-7%
COC(=O)c1ccc(C23CC4(C2)[C@H](CN(Cc2cccnc2)[C@@H]4c2ccccc2)C3c2ccccc2)cc1 (stereo not given in full)	23µM*	30	23µM*	0%	-22%
C=C(C)C1(O)OC(=O)C=C1OC (stereo not given)	16µM*	-76*	5.2µM*	-13%	-11%
CCOc1ccc(NC(=O)C(=O)N/N=C/c2cccnc2)cc1	22%	6	-4%	1%	20%
COc1ccc(C(C)=O)c(OCC(=O)NCCC2=CCCCC2)c1	0.58µM*	1	-75%	9%	-1%
COc1ccc(CCN2C(=O)N(c3ccc(C)cc3)C(=O)C2CC(=O)Nc2ccc(F)cc2)cc1 (stereo not given)	21µM*	·	?	·	·
Clc1ccc(-c2nc3ccc(Br)cn3c2Cc2cccc(Cl)c2)cc1	?	11	?	?	15µM*
COCCN(CCOC)c1nc(-c2ccc(C)cc2)nc2ccccc12	18µM*	-6	?	-29%	-19%
COC(=O)c1cc(NC(=S)Nc2cc(Cl)cc(Cl)c2)cc(C(=O)OC)c1	?	-81*	18µM*	-8%	-2%
CCOc1ccc(/C=C/c2ccc3ccccc3n2)cc1OCC	2.5µM*	·	2.8µM*	·	·
COCCNC(=O)C1CCCN(C(=O)c2cc(-c3ccccc3)cs2)CC1 (stereo not given)	-16%	18	-19%	21%	8%
CN(C)c1ccc(CC(=O)N2CCCCC2c2cc(C(=O)Nc3cccc4c3CCCC4)no2)cc1 (stereo not given)	?	-16	26µM*	-9%	-8%
